Each structure is given as a SMILES string. Compounds without any hit were thinned out: in the full panel of roughly 83,000, 20% have a hit.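 Percent growth is the endpoint: 0 to 100 indicates growth inhibition (40 means 60% inhibition), 0 means no net growth, and negative values indicate cell death.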 A number with no mark means an inactive call. The source made the active and inactive calls. The calls were made as follows: active = growth percent below 10; inactive = the rest.

The subject of the experiment is U251 CNS. As to the kind of experiment: NCI-60 one-dose screen, 48 h (100 = growth as untreated, 0 = no growth, -100 = all killed). Conditions: 10 µM unless noted.
With `Cc1cc2nc3c4cc(Cl)ccc4n(CC(=O)NCCN(C)C)c3nc2cc1C`, the growth was -38% (active).

Take `COc1cc(/C=C/C(=O)c2ccc(C)cc2)ccc1Oc1nc(NCCO)nc(N2CCOCC2)n1`: the growth was 34.6%.

Turning to `O=C(N/N=C/c1ccc(Cl)s1)c1[nH]c2ccc(Br)cc2c1-c1ccccc1`, the growth is 16.5%.

As for `NS(=O)(=O)c1cccc(Nc2nc(SCC(=O)c3ccc([N+](=O)[O-])cc3)nc3ccccc23)c1`, the growth was 52.2%.

For `Nc1c(C(=O)c2ccc(Br)cc2)oc2nc(-c3cnccn3)cc(-c3cccs3)c12`, the growth was 92.1%.

As for `O=C(N/N=C/c1ccc([N+](=O)[O-])o1)c1[nH]c2ccc(Br)cc2c1-c1ccccc1`, the growth is 13.3%.

For `O=C(N/N=C/c1ccc([N+](=O)[O-])s1)c1[nH]c2ccc(Br)cc2c1-c1ccccc1`, the growth was 9.11% (active).

As for `C#Cc1nc(C2=C(C)C(O)/C(=N/O)C2)cs1` (centres undefined), the growth is 109%.

Regarding `COc1cc(/C=C/C(=O)c2cc(OC)c(OC)c(OC)c2)ccc1OCc1ccccc1`, the growth was 13.6%.

Consider `CCCC(=O)NC(c1ccc(N(CC)CC)cc1)c1cc(C)c2cccnc2c1O` (centres undefined), for which the growth was 25.6%.

As to `CN1CCc2c(sc3ncnc(N/N=C/c4ccc(Cl)c(Cl)c4)c23)C1`, the growth was -43.6% (active).

Turning to `O=C(N/N=C/c1ccc[nH]1)c1[nH]c2ccc(Br)cc2c1-c1ccccc1`, the growth is 21.8%.

As for `COC(=O)C1CCCN(S(=O)(=O)/N=C2\NC(=O)NC2=C(Cl)Cl)C1` (centres undefined), the growth is 95.3%.

As for `C=CCn1c(SCC(=O)c2ccccc2)nnc1-c1c[nH]c2ccccc12`, the growth was 107%.

In the case of `COc1ccc(-n2c(SCC(=O)Nc3ccc(-c4nc5ccccc5[nH]4)cc3)nc3ccccc3c2=O)cc1`, the growth was -83.4% (active).

On to `O=C(Oc1ccc2ccc(=O)oc2c1)c1ccc(Cl)cc1`, for which the growth is 106%.

Take `COc1ccc(C(=O)/C=C/c2ccc(OCc3ccc(Cl)cc3)c(OC)c2)cc1OC`: the growth was 58.1%.

Turning to `O=C(N/N=C/c1cccs1)c1[nH]c2ccc(Br)cc2c1-c1ccccc1`, the growth is 19.1%.

As for `Cc1cc2nc3c4cc(Cl)ccc4n(CC(=S)NCCN(C)C)c3nc2cc1C`, the growth is -54.8% (active).

For `COc1ccc([C@@H]2c3[nH]c4ccccc4c3CC3C(=O)N(C4CCN(Cc5c(F)cccc5F)CC4)CC(=O)N32)c(OC)c1` (some centres undefined), the growth was 62% [5.26 µM].

With `Cc1cc(C(NC(=O)CCCCCNc2cccc3c2C(=O)N(C2CCC(=O)NC2=O)C3=O)c2cccnc2)c(O)c2ncccc12` (centres undefined), the growth is 30.7%.

For the compound `CC(=NNc1ncnc2ccccc12)c1ccc(S(C)(=O)=O)cc1`, the growth is 117%.

For `Nc1nc(N)c2c(n1)NC(c1ccc(C(F)(F)F)cc1)CC(c1ccc(Nc3nc(NCCO)nc(Nc4ccc(Cl)cc4)n3)cc1)=N2` (centres undefined), the growth was -22.3% (active).

In the case of `COc1ccc(/C=C2\SC(=Nc3cc(C)[nH]n3)NC2=O)cc1`, the growth was 98.1%.

As to `Cn1ccnc1C(=O)/C=C/c1ccc(NC(=O)Nc2ccc(Cl)cc2)cc1`, the growth was 62.6%.

Turning to `COC(=O)C1CN(S(=O)(=O)/N=C2\NC(=O)NC2=C(Cl)Cl)C1`, the growth was 105%.

`Nc1nc(N)c2c(n1)NC(c1ccc(F)cc1)CC(c1ccc(Nc3nc(NCCO)nc(Nc4ccc(Cl)cc4)n3)cc1)=N2` (centres undefined): the growth is -76.6% (active).

For `COc1cc(/C=C/C(=O)c2cc(OC)c(OC)c(OC)c2)ccc1OCc1ccc(F)cc1`, the growth was 33.8%.

Consider `CC(O)C(NC(=O)C1CCCN1C(=O)CNC(=O)C1CC(=O)NCC(=O)NC(Cc2c[nH]c3ccccc23)C(=O)NC(Cc2ccc(O)cc2)C(=O)NCC(=O)NC(CO)C(=O)NC(CCC(N)=O)C(=O)NC(Cc2c[nH]c3ccccc23)C(=O)N1)C(=O)NCC(=O)NC(CCC(N)=O)C(=O)NC(CCCNC(=N)N)C(=O)NC(CC(=O)O)C(=O)O` (centres undefined), for which the growth is 106%.

As to `COc1cc(/C=C/C(=O)c2cc(OC)c(OC)c(OC)c2)ccc1Oc1nc(NCCO)nc(N2CCOCC2)n1`, the growth was -36.9% (active).

In the case of `COc1cc(N=Cc2sc(Nc3nccs3)nc2O)cc(OC)c1OC`, the growth is 84.7%.

For the compound `C#Cc1nc(C2=C(C)C(OC(=O)CCC(=O)O)CC2)cs1` (centres undefined), the growth was 106%.

On to `O=C(N/N=C/c1ccc(Br)s1)c1[nH]c2ccc(Br)cc2c1-c1ccccc1`, for which the growth is 24.4%.

On to `COc1cc(/C=C/C(=O)c2ccc(Cl)cc2)ccc1Oc1nc(NCCO)nc(N2CCOCC2)n1`, for which the growth was 94%.

The values above are taken from PubChem BioAssay (NCI).
